Lamin A splicing: qHTS Assay for Modulators of Lamin A Splicing; HeLa LMNA splicing GFP/RFP minigene ratio, 48 h; Potency, µM (series often up to 46.1 µM), for the others: at the highest dose ratio change, negative = inhibition, usual class: inhibitors; 0.01% of 200,000 active; AID 1487, 2009; active = well fitted inhibition curve with a large enough effect in the signal ratio, with a control signal flat, not every such curve was filed as active; inconclusive = small, poorly fitted or top-dose-only effect, or effect the other way, or a change in a side signal; the % refers to the signal ratio; note: potency is the fitted concentration of half-maximal effect
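S3 HeLa stable clones carrying a lamin A-EGFP splicing minigene plus DsRed2 were seeded at 600 cells/well in Opti-MEM with 2% FBS, pin-dosed and incubated 48 h at 37°C. Acumen cytometry (488 nm) gave the GFP/RFP total-intensity ratio.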
HPGD block: qHTS Assay for Inhibitors of HPGD (15-Hydroxyprostaglandin Dehydrogenase); purified HPGD, NADH fluorescence kinetic, PGE2 substrate; 4.3% of 150,000 active; 15-hydroxyprostaglandin dehydrogenase [NAD(+)] (Homo sapiens), P15428; Potency, µM, inactives show at the highest dose activity change, negative = inhibition, hits mostly inhibitors; AID 894, 2007; note: potency is the fitted concentration of half-maximal effect
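20 nM HPGD preincubated 15 min at room temperature with compound in 50 mM Tris-HCl pH 8, 0.01% Tween 20. Started with 1 mM NAD+ and 30 uM prostaglandin E2; NADH fluorescence (360/450 nm) read 5 times over 30-s intervals, last minus first.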
PNC inhibitor: High Content Assay for Compounds that inhibit the Assembly of the Perinucleolar Compartment | AID 2417, 2010 | PC3M PTB-GFP, PNC prevalence imaging, 16 h; stronger effect = lower value | 3.1% of 140,000 active | activity change (PNC), negative = inhibition, % at 10 µM;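 active = readout at or below -70, meaning at least 70% loss of cells showing the perinucleolar compartment, a nuclear body marking cancer cells; inconclusive = readout between -30 and a set limit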;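 note: plate controls were DMSO wells for no effect and camptothecin positive control wells for full effect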
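PC3M cells stably expressing PTB-GFP, 750–1000 cells/well, treated 16 h at 37 °C with compound (23 nl of library stock), in duplicate. After paraformaldehyde fixation and Hoechst stain, imaged at 20x; PNC prevalence scored by image analysis.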
12-hLO inh: qHTS Assay for Inhibitors of 12-hLO (12-human lipoxygenase). Polyunsaturated fatty acid lipoxygenase ALOX12 (Homo sapiens), P18054. purified 12-hLO, xylenol orange hydroperoxide absorbance. 0.12% of 150,000 active. Potency, µM (doses to about 57.1 µM), inactives show top-dose activity change, negative = inhibition, actives largely listed as inhibitors; active = well fitted inhibition curve with a large enough effect; inconclusive = small, poorly fitted or top-dose-only effect; note: potency is the fitted concentration of half-maximal effect; nearly all actives have a fitted effect of over 55% in size
Target sequence (P18054 whole entry, looked up): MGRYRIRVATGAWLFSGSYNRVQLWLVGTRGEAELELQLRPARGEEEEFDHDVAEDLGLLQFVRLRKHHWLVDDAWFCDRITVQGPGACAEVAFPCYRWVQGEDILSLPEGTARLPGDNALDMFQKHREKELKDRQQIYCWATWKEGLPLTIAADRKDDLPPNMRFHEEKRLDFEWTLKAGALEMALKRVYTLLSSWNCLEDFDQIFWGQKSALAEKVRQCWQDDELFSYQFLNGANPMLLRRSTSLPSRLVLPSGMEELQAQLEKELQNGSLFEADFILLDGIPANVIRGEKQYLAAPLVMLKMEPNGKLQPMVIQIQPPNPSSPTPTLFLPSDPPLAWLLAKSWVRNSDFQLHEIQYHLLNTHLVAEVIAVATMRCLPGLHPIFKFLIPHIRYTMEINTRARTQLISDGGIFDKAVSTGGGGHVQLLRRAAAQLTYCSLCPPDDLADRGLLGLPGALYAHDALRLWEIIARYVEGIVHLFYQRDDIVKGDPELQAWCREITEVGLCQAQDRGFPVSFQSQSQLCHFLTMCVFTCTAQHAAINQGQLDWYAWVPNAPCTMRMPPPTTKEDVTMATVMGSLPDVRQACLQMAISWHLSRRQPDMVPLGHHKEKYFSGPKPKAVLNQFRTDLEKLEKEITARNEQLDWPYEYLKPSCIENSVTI
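Purified human 12hLO (150 nM), preincubated 15 min with compound, then 40 uM arachidonic acid for 30 min, room temperature, Hepes pH 7.0 with 0.01% Triton X-100. Hydroperoxide detected by ferrous iron/xylenol orange; 573/405 nm absorbance ratio gives reaction progress.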
ALDH1A1 inh: qHTS Assay for Inhibitors of Aldehyde Dehydrogenase 1 (ALDH1A1); Purified ALDH1A1, NADH fluorescence, propionaldehyde substrate; Potency, µM (top dose mostly 75.3 µM), for the others: top-dose activity, negative = inhibition, hits mostly inhibitors; 7.3% of 220,000 active;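 note: potency is the fitted concentration of half-maximal effect; plate controls were no enzyme wells and a reference inhibitor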
Numbers without * were called inactive; [ ] = another dose, or the depositor's remark. The list is not random: actives were taken first. Their share in the collection is about 10%. Unless noted, calls come from the whole dose curve; as a rule, active = well fitted inhibition curve with a large enough effect (not every such curve was filed as active); inconclusive = small, poorly fitted or top-dose-only effect, or another doubt; inactive = no such curve, though single readings can be large or run the other way. Unless noted, % is set by controls: 0 for no effect and ±100 for the full control effect.

Screening CC(C)C(=O)Nc1nnc(CSCc2ccccc2F)s1 returned Lamin A splicing 3.1%, HPGD block -12.2%, PNC inhibitor 9.0, 12-hLO inh 10.6% and ALDH1A1 inh 14.7%.
COc1ccc2cnn(CCOc3cc(C)ccc3C(C)C)c(=O)c2c1OC was read as Lamin A splicing inconclusive, HPGD block -15.7%, PNC inhibitor -113.4*, 12-hLO inh -6.1% and ALDH1A1 inh -4.5%.
`COc1ccc(NC(C)=O)cc1NC(=O)C1(c2cccs2)CCOCC1` gave Lamin A splicing -3.8%[46 µM].
Screening Brc1ccc2c(c1)C(C1=NCCN1)c1ccccc1CS2 (stereo not drawn) returned Lamin A splicing inconclusive, HPGD block 3.9%, PNC inhibitor -109.0*, 12-hLO inh -0.4% and ALDH1A1 inh 3.0%.
Screening COc1ccc(CCNC(=O)c2ccc3c(c2)N(Cc2ccccc2C)C(=O)c2ccccc2S3)cc1OC returned Lamin A splicing -2.1%[46 µM].
Cc1nc(S(=O)(=O)N2CCN(c3cccc(Cl)c3)CC2)cn1C was read as Lamin A splicing 12.2%[46 µM].
CCOC(=O)c1sc(NC(=S)NC(=O)c2ccccc2)c(C(=O)OCC)c1C was read as Lamin A splicing -8.3%, HPGD block -11.1%, PNC inhibitor 36.3, 12-hLO inh 0.2% and ALDH1A1 inh -5.6%.
COCc1cc(=O)[nH]c(Nc2nc(C)c3ccccc3n2)n1 was read as Lamin A splicing -6.4%, HPGD block -15.8%, PNC inhibitor -23.4, 12-hLO inh 10.1% and ALDH1A1 inh 20µM*.
`O=C(CSc1nnc(NC(=O)c2ccccc2Cl)s1)Nc1ccc2c(c1)oc1ccccc12` gave Lamin A splicing inconclusive, HPGD block -6.1%, PNC inhibitor -22.9, 12-hLO inh 0.5% and ALDH1A1 inh 17.8µM*.
`COC(=O)[C@H](COC(C)(C)C)NC(=O)O[C@@H]1C(=O)c2ccc(OC)cc2O[C@H]1c1ccc2c(c1)OCO2` gave HPGD block -5.2% and ALDH1A1 inh -3.7%.
CC(NS(=O)(=O)c1ccc(CCC(=O)NCC2CCCO2)cc1)c1ccccc1 (stereo not drawn) was read as Lamin A splicing -1.1%, HPGD block -9.0%, PNC inhibitor 12.2, 12-hLO inh 17.5% and ALDH1A1 inh -1.3%.
`O=C(Cn1cnc2cc([N+](=O)[O-])ccc2c1=O)NCCc1ccc(F)cc1` gave ALDH1A1 inh 31.6µM*.
Screening COc1cccc(CNC(=O)CSc2cc(C)[nH]c(=O)n2)c1 returned Lamin A splicing 4.2%[46 µM].
For COc1cc(C=O)ccc1OCCSc1ccc(Cl)cc1 the results were Lamin A splicing 5.4%[0.0737 µM], HPGD block 11.2µM*, PNC inhibitor 68.1, 12-hLO inh 4.3% and ALDH1A1 inh inconclusive.
Screening COc1cc(NC(C)CCCN)c2ncccc2c1 (stereo not drawn) returned HPGD block -5.5%, 12-hLO inh -2.0% and ALDH1A1 inh -3.5%.
For O=C(CC1CC2CCC1C2)NCc1cccs1 (stereo not drawn) the results were Lamin A splicing 10.2%, HPGD block 15.8µM*, PNC inhibitor 4.2, 12-hLO inh 0.3% and ALDH1A1 inh 7.9%.
Screening Cc1ccc(C(=O)N2CCc3cc(CNS(=O)(=O)c4cccs4)ccc32)cc1 returned Lamin A splicing -4.7%[46 µM].
For CC1CCCCN1S(=O)(=O)c1ccc(N(C(=O)c2cnccn2)C(C(=O)NC2CCCCC2)c2cccs2)cc1 (stereo not drawn) the results were Lamin A splicing -6.6%, HPGD block -8.2%, PNC inhibitor -25.5, 12-hLO inh 0.2% and ALDH1A1 inh 8.91µM*.
`Cc1ccc(NC(=O)/C=C\C(=O)NCC(=O)O)cc1` gave Lamin A splicing 8.4%[9.22 µM] and ALDH1A1 inh 28.2µM*.
Screening O=C(O)CCN1C(=O)C2C3CC(C2C1=O)C1C(c2ccccc2)c2sc(=O)[nH]c2SC31 (stereo not drawn) returned Lamin A splicing 5.2%[9.22 µM] and ALDH1A1 inh 2.2%.
Screening O=C(c1cccc(Br)c1)N1CCN(C(=O)c2cccc(Br)c2)CC1 returned Lamin A splicing -21.8%, HPGD block -3.5%, PNC inhibitor 175.7, 12-hLO inh -1.0% and ALDH1A1 inh 15.8µM*.
COC(=O)c1ccc(CSc2cc(C)c3cc(C)cc(C)c3n2)o1 was read as Lamin A splicing -10.6%[46 µM] and ALDH1A1 inh 12.6µM*.
`Cc1cccc2nc(=S)n(C(=O)c3ccco3)n12` gave Lamin A splicing 7.4%, HPGD block inconclusive, PNC inhibitor inconclusive, 12-hLO inh 13.2% and ALDH1A1 inh 4.74µM*.
COc1cc(C(C(=O)NC(C)(C)C)N(Cc2ccc3c(c2)OCO3)C(=O)c2cnccn2)cc(OC)c1OC (stereo not drawn) was read as Lamin A splicing 8.6%, HPGD block -10.1%, PNC inhibitor -21.2, 12-hLO inh 4.1% and ALDH1A1 inh -4.4%.
Screening COc1ccc2cc1Oc1ccc(cc1)CC1c3cc(c(OC)cc3CCN1C)Oc1c(OC)c(OC)cc3c1C(C2)N(C)CC3 (stereo not drawn) returned HPGD block -13.9%, 12-hLO inh 9.4% and ALDH1A1 inh 6.0%.
Screening C=CCN1C(=O)C2(NNc3ccccc3O2)c2ccccc21 (stereo not drawn) returned Lamin A splicing 24.7%, HPGD block -19.8%, PNC inhibitor -19.9, 12-hLO inh -18.3% and ALDH1A1 inh 1.58µM*.
c1ccc(CSc2ncn(-c3ccccc3)n2)cc1 was read as Lamin A splicing -0.7%, HPGD block 17.8µM*, PNC inhibitor 5.9, 12-hLO inh 0.6% and ALDH1A1 inh 2.0%.
`CCOC(=O)c1sc(N(Cc2ccccc2)C(=O)COC(=O)c2ccccc2O)nc1C` gave Lamin A splicing -1.2%, HPGD block 20µM*, PNC inhibitor -28.7, 12-hLO inh 3.2% and ALDH1A1 inh -7.3%.
Screening COc1c2c(c3c(c1CCC(=O)O)OC(C)(C)C=C3)OC(C)(C)C=C2 returned HPGD block 0.0%, 12-hLO inh 7.0%[11.4 µM] and ALDH1A1 inh 20.1%[13.5 µM].
For COCCN1CCN(Cc2nc(Cc3ccc(OC)c(OC)c3)no2)CC1 the results were Lamin A splicing inconclusive and ALDH1A1 inh 0.5%.
NC(CO)(CO)COCc1ccccc1 was read as Lamin A splicing 25.0%[46 µM] and ALDH1A1 inh 6.7%.
Screening COc1cc(/C=C2\SC(=Nc3cccnc3)NC2=O)cc(OC)c1OC returned ALDH1A1 inh 6.7%.
`COc1cc(SC)ccc1C(=O)Nc1cccc(C)n1` gave Lamin A splicing -6.2%[46 µM] and ALDH1A1 inh 0.7%.
For COc1ccc(O[C@H]2C=C[C@@H](c3ccccc3)O[C@H]2COC(=O)CC/C(C)=N\O[C@@H](C)c2cn([C@H](CO)Cc3ccccc3)nn2)cc1 the results were ALDH1A1 inh 3.5%[13.5 µM].

Screening data from PubChem BioAssay.
